{"source": "PubChem BioAssay (EPA / NIEHS)", "note": "Inconclusive results are not listed. Activity calls are given as the source filed them. The calls were made as follows: active = hit-call score of the fitted dose curve at least 0.9, where 1 is the maximum; inconclusive = response in the unintended direction; inactive = score below 0.9.", "data": [{"target": "human CYP2B6, CYP2B6 (gene 1555) (UniProt P20813)", "sequence (P20813 whole entry, looked up)": "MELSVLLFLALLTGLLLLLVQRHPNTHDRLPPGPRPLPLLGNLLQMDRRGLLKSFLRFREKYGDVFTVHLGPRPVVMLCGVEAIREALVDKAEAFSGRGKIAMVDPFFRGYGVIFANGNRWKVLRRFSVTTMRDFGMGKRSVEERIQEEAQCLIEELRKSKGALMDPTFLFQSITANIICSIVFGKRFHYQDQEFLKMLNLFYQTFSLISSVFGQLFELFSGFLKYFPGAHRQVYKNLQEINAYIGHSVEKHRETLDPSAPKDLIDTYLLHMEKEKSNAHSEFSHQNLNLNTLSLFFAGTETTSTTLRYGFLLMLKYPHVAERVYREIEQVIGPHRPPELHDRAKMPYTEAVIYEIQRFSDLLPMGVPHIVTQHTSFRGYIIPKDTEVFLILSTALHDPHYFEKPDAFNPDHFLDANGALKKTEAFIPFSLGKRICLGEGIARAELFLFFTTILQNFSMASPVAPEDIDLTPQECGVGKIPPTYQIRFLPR", "assay": "NVS_ADME_hCYP2B6: NovaScreen (NVS) CYP450-related Enzyme Activity (ADME) Assay for human CYP2B6 (AID 2283101)", "experimental": "NVS_ADME_hCYP2B6 is a biochemical, single-readout assay that uses extracted gene-proteins in a cell-free assay. Measurements were taken 1 hour after chemical dosing in a 96-well plate.NVS_ADME_hCYP2B6 is one of one assay component(s) measured or calculated from the NVS_ADME_hCYP2B6 assay. It is designed to make measurements of enzyme activity, a form of enzyme reporter, as detected with fluorescence intensity signals by Fluorescence technology.Data from the assay component NVS_ADME_hCYP2B6 was analyzed into 1 assay endpoint. This assay endpoint, NVS_ADME_hCYP2B6, was analyzed in the positive analysis fitting direction relative to Acetonitrile as the negative control and baseline of activity. Using a type of enzyme reporter, loss-of-signal activity can be used to understand changes in the enzymatic activity as they relate to the gene CYP2B6. Furthermore, this assay endpoint can be referred to as a primary readout, because this assay has produced multiple assay endpoints where this one serves a enzymatic activity function. To generalize the intended target to other relatable targets, this assay endpoint is annotated to the cyp intended target family, where the subfamily is xenobiotic metabolism.\nBinding assays used specific radioligands (tritiated, iodinated) with non-radioactive competitive displacement ligands in agonist or antagonist protocols (as indicated) and various reference compounds and inhibitors to titrate specific binding to receptors and transporters. Most enzyme assays (CYPs, kinases, phosphatases, proteases, HDACs) used recombinant protein and specific substrates (fluorescence mostly, some colorimetric and radioactive) and inhibitors, followed by a biochemical separation of substrate and product. All assays for the biochemical HTS were initially run in duplicate at a single concentration (10 uM for CYP450 assays and 25 uM for all others). […] Each assay was run with positive and negative controls, and concurrent controls on every plate. The follow-up (secondary) screen tested active chemical-pairs in concentration series, as well as a few additional assays not tested in the primary screen, some selected negative inactives, and several cases re-run in the concentration series for confirmatory purposes.", "values": [{"smiles": "CCOP(=S)(OCC)Oc1nc(Cl)n(C(C)C)n1", "AC50": "1 µM (active)"}, {"smiles": "CCCCOCN(C(=O)CCl)c1c(CC)cccc1CC", "AC50": "8.94 µM (active)"}, {"smiles": "CCOP(=O)(OCC)Oc1nc(Cl)c(Cl)cc1Cl", "AC50": "8.04 µM (active)"}, {"smiles": "COC(=O)c1c(C(F)F)nc(C(F)(F)F)c(C2=NCCS2)c1CC(C)C", "AC50": "5.93 µM (active)"}, {"smiles": "CCCCC(O)(Cn1cncn1)c1ccc(Cl)cc1Cl", "note": "(stereo unspecified)", "AC50": "1.07 µM (active)"}, {"smiles": "CCN(CC)C(=O)C(C)Oc1cccc2ccccc12", "note": "(stereo unspecified)", "AC50": "5.79 µM (active)"}, {"smiles": "CCNP(=S)(OC)O/C(C)=C/C(=O)OC(C)C", "note": "(stereo unspecified)", "AC50": "0.723 µM (active)"}, {"smiles": "CCCCC(C#N)(Cn1cncn1)c1ccc(Cl)cc1", "note": "(stereo unspecified)", "AC50": "6.49 µM (active)"}, {"smiles": "COP(=S)(OC)Oc1ccc([N+](=O)[O-])c(C)c1", "AC50": "1.3 µM (active)"}, {"smiles": "COP(=S)(OC)SCn1nnc2ccccc2c1=O", "AC50": "0.302 µM (active)"}, {"smiles": "CCN(CC)c1nc(C)cc(OP(=S)(OC)OC)n1", "AC50": "4.4 µM (active)"}]}]}
